Test results: ChEMBL document CHEMBL4513216, “Probing the Open Global Health Chemical Diversity Library for Multistage-Active Starting Points for Next-Generation Antimalarials” (ACS Infect Dis, 2020)
In all, about 69,000 compounds went through this assay and about 8,600 (12%) showed an effect of 50% or more. The sample as a whole holds a higher share of strong results than the screen did.

The molecules below were run on Plasmodium berghei (assay: Screen against P. berghei liver stage (PbLuc), transformed with Luciferase, at 10uM). Conditions: tested at 10 uM.
Format: functional, HepG2
Molecule `O=C(CCc1nccs1)N1CCN(c2cccnn2)CC1` has an INHIBITION of 1.77%.
`O=C(CNC(=O)c1ccc(Cl)cc1)Nc1nccs1` was tested, and the INHIBITION was 14.5%.
`CCOC(=O)CNC(=O)NCc1cccn1Cc1cccc(C)c1` showed an INHIBITION of 45.8%.
In the case of `COc1ccc(CN2CCC3(CC2)CCN(CC(C)C)C3=O)cc1`, the INHIBITION is reported as 13.2%.
In the case of `OCC1CCN(C[C@@H]2CN(C3Cc4ccccc4C3)C[C@@H]2CO)CC1`, the INHIBITION is reported as 48.5%.
With `CCn1ncc(S(=O)(=O)NC(C)c2cc(OC)ccc2OC)c1C` (configuration not stated) the INHIBITION was 32.3%.
With `c1cnc2c(c1)cc([C@H]1CCCO1)n2CCN1CCCCC1` the INHIBITION was 35.3%.
`O=C(O)[C@@H]1CN(C(=O)CCN2CCCCC2)C[C@H]1c1ccccc1` showed an INHIBITION of -24%.
`NC(=O)C1CCCN1Cc1cccc(NC(=O)c2ccc(Cl)cc2F)c1` (configuration not stated) was tested, and the INHIBITION was 44%.
`COCC1CN(Cc2ccc(F)cc2)Cc2nnn(CC3CC3)c21` (configuration not stated) gave an INHIBITION of -9.54%.
In the case of `COc1ccc(OC)c(C2c3c(n[nH]c3C)N=C3COC(=O)C32)c1` (configuration not stated), the INHIBITION is reported as -15%.
Molecule `Cc1ccc(CN(CC(=O)NC2CCOCC2)c2ccc(F)cc2)o1` has an INHIBITION of 67.8%.
In the case of `NC(=O)C1CCCN(c2ccc(CNC(=O)c3cnsn3)cc2)C1` (configuration not stated), the INHIBITION is reported as 60.5%.
`Cc1nn(Cc2ccc(F)cc2)c2[nH]nc(N)c12` showed an INHIBITION of 78.2%.
For `CCc1cc(CN(C)C(=O)CN2CC3(CCNCC3)OC2=O)on1`, the INHIBITION was 44.2%.
`CCOc1nnc(CN(CC)CC(=O)Nc2c(F)cccc2F)s1` was tested, and the INHIBITION was 69.1%.
Work on `Cc1noc(C)c1CN1C[C@@H]2COC[C@@H](CC(=O)N3CCCO3)[C@@H]2C1` yielded an INHIBITION of -0.388%.
For `Cc1ccc(C(=O)N2CCC(Oc3c(C)cccc3C)CC2)c(=O)[nH]1`, the INHIBITION was -1.25%.
In the case of `Cc1nc(CN2CCCC(c3cc(C(N)=O)[nH]n3)C2)oc1C` (configuration not stated), the INHIBITION is reported as -0.113%.
With `Cc1nn(C)c(N(C)C)c1CNCc1ccccc1Cn1ccnc1` the INHIBITION was 27.6%.
Work on `CC(=O)N1CCN(C(=O)NC(C)C)CC2(CC(=O)N(C)C2)C1` (configuration not stated) yielded an INHIBITION of -3.52%.
`COCCN1C[C@H](OCc2csc(C)n2)[C@H]2COC[C@H]21` gave an INHIBITION of -41.4%.
With `Cn1nnc2c1CCN(C(=O)C1CCC1)C2COCCN1CCCC1` (configuration not stated) the INHIBITION was 19.5%.
`N#Cc1ccc(OCC(O)CN2CCN(c3nccs3)CC2)cc1` (configuration not stated) showed an INHIBITION of 87.6%.
`CNc1nc(CNC(=O)Nc2cccc(COCCOC(C)C)c2)cs1` showed an INHIBITION of 52.4%.
`Cc1cc(C(=O)N(C)Cc2cccs2)nc(N2CCCC2)n1` showed an INHIBITION of -33.7%.
`CSCCCN1C[C@H](NC(=O)c2ccc(C#N)nc2)[C@@H](C2CC2)C1` was tested, and the INHIBITION was 27.4%.
For `Cc1nc(CC(=O)NCc2csc(N3CCCC3)n2)cs1`, the INHIBITION was 70.3%.
Work on `CN1CCC(C(=O)N2CCC(c3ccc4c(N)n[nH]c4n3)CC2)CC1` yielded an INHIBITION of 34.75%.
`CN(Cc1ncc(-c2ccccc2)o1)CC1CCCN1c1cccnn1` (configuration not stated) gave an INHIBITION of 37%.
For `Cc1csc(C(=O)N2CCC3(CC(N(C)c4ccncn4)C3)C2)c1` (configuration not stated), the INHIBITION was -10.8%.
`CC(C)N1CCC2(C=C(C(=O)N(C)C)c3ccccc32)CC1` showed an INHIBITION of -41.6%.
`Cc1cccc(C(=O)N2CCCCC2c2[nH]ncc2S(C)(=O)=O)c1` (configuration not stated) gave an INHIBITION of 4.08%.
`CCn1cc2c(n1)CN(Cc1nccs1)CC2COCC1CC1` (configuration not stated) gave an INHIBITION of 71.1%.
With `O=C(NCCc1cccs1)[C@]12COC[C@H]1CN(Cc1ccccn1)C2` the INHIBITION was 24.9%.
Work on `CCn1c(Cn2cncn2)nnc1C1CCN(CCN)CC1` yielded an INHIBITION of 43.8%.
Molecule `CCN(CC)[C@H]1C[C@@H](Cc2cc(CO)on2)C1(C)C` has an INHIBITION of 17.4%.
For `CCn1cc(CN2CCCC2c2nc(C(C)C)no2)cc1C#N` (configuration not stated), the INHIBITION was 25.8%.
For `Cc1cccc(C2(O)CCN(C(=O)c3ccccn3)CC2)c1C`, the INHIBITION was 57.8%.
Work on `CN(Cc1cnn(-c2ccccc2)n1)C1CCCN(c2cccnn2)C1` (configuration not stated) yielded an INHIBITION of -19.4%.
`CCOc1ccc(Cl)c(C(=O)NCCc2ncc[nH]2)n1` gave an INHIBITION of 6.05%.
`CCc1nc(N)nc(NCCC(=O)N2CCCC2)c1C` gave an INHIBITION of 62.8%.
Work on `Cc1nccc(N2CCCC(c3nnc(Cn4ccnc4C)n3C)C2)n1` (configuration not stated) yielded an INHIBITION of 1.74%.
In the case of `CCS(=O)(=O)N1CCc2cc(C(=O)NC)c(NCC(C)C)nc2CC1`, the INHIBITION is reported as -9.02%.
With `COCC(=O)N1CCN(c2ccc(C(=O)OC)cc2)CC1C` (configuration not stated) the INHIBITION was -31.4%.
With `Fc1ccc(CNCCn2cccn2)c(Cl)c1` the INHIBITION was 64.1%.
Molecule `COCc1nc(CN2CCN(c3ccc(OC)cc3)C(=O)C2C)no1` (configuration not stated) has an INHIBITION of 11%.
Work on `Cc1ccc(CN2CCC3(CC2)CN(C(=O)c2cnccn2)CCO3)o1` yielded an INHIBITION of -14.2%.
Work on `CN1CCN(c2ccc(F)cc2NC(=O)NCc2ccon2)CC1` yielded an INHIBITION of 51.6%.
`CCOc1ncccc1C(=O)N1CCCC(c2nncn2C)C1` (configuration not stated) was tested, and the INHIBITION was -98.8%.
`Cc1ccc(C#N)cc1NC(=O)NC1CCCN(c2ncccn2)C1` (configuration not stated) showed an INHIBITION of 42%.
`CCOC(=O)[C@@H]1CN2CCNC[C@@H]2[C@H]1c1ccccc1` gave an INHIBITION of 46.4%.
`CCOc1ncnc2c1CCN(C(=O)CN(C)C)CC2` showed an INHIBITION of 42.3%.
With `Cc1ncc(-c2ccnc(N3CCC[C@@H]3CO)n2)c(-c2cccnc2)n1` the INHIBITION was 20.4%.
`CN(Cc1ccccc1)CC(O)Cn1cnc2sccc2c1=O` (configuration not stated) showed an INHIBITION of 10.675%.
Work on `O=C(NC1CCCC1)O[C@H]1COCCN(c2nc3ccccc3s2)C1` yielded an INHIBITION of 85.1%.
`Nc1ncccc1CN1CCCn2nc(CCC(=O)NC3CC3)cc2C1` gave an INHIBITION of 46.1%.
`Cc1cccc(CC(=O)N2CCOCC2c2c(C)n[nH]c2C)c1` (configuration not stated) showed an INHIBITION of 53.8%.
For `COc1ccc(CNc2c(C)nn(C(C)C)c2C)cc1OC`, the INHIBITION was 62.8%.
Work on `OCC1CCCN1c1cc(NCCNc2ccccn2)ncn1` (configuration not stated) yielded an INHIBITION of 7.12%.
For `O=C1NCCN1C1CCN(Cc2ccccn2)CC1`, the INHIBITION was -14.2%.
`FC1(F)CCN(Cc2cccnc2)CC12CCN(c1cnccn1)C2` (configuration not stated) gave an INHIBITION of -20.1%.
`CC(NCc1cccc(COC2CCCC2)c1)c1cnn(C)c1` (configuration not stated) gave an INHIBITION of -0.448%.
Molecule `O=C(c1ccc2c(c1)OCCCO2)N1CCCC(n2ccnc2)C1` (configuration not stated) has an INHIBITION of 42%.
In the case of `O[C@H]1COCCN(Cc2cccc(C(F)(F)F)c2)C1`, the INHIBITION is reported as -4.82%.
Work on `CC1CN(C)CCN1CC(=O)NCCOc1ccc2c(c1)OCO2` (configuration not stated) yielded an INHIBITION of 18.7%.
Work on `CC(CNCc1ccc(Cl)cc1)Oc1ccccn1` (configuration not stated) yielded an INHIBITION of 11.4%.
Work on `COc1ccc2c(c1)C1(CCN(Cc3cccnc3)CC1)N(C)CC2` yielded an INHIBITION of -27.4%.
`CCc1ncc2c(n1)CN(C(=O)c1c(C)[nH]c(C(C)=O)c1C)C2` gave an INHIBITION of 39.6%.
Work on `CC(=O)N1CCC2(CC1)c1ncc(-c3ccccc3)n1CCN2C(C)=O` yielded an INHIBITION of -15.3%.
For `Cc1cc(F)ccc1N1CCCC(NC2CCOCC2)C1=O` (configuration not stated), the INHIBITION was 21.3%.
`CCS(=O)(=O)CCN1CCC(N(C)Cc2ncc(C)o2)C1` (configuration not stated) showed an INHIBITION of 74.4%.
